NTR1 ag: agonists of human neurotensin receptor NTR1. AID 493036. P30989. NTR1-U2OS beta-arrestin-GFP spot imaging, agonist mode. activation, % at 20 µM. 0.17% of 330,000 active;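 active means activation at or above 40% of the spot to cytoplasm intensity ratio, with at least 20 cells analyzed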
HTR2A ag: agonists of mouse serotonin 5-HT2A receptor (HTR2A) | 0.66% of 360,000 active | activation, % at 7.6 µM | CHO-K1 mHTR2A beta-arrestin complementation, luminescence; percent of 30 µM serotonin response | AID 624169;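 active means activation above a run cutoff, the mean activation of all tested compounds plus 3 SD, cut at about 14% in these data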
ABHD5 PLIN5 PPI: blocks binding of human ABHD5 to perilipin-5. Q00G26+Q8WTS1. 0.78% of 360,000 active. inhibition, % at 4 µM. Split G. princeps luciferase complementation, luminescence, 4 h;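 active means inhibition above the mean inhibition across every tested compound plus 3 SD, cut at about 22% in these data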
Beta2AR agonist: activates human beta-2 adrenergic receptor causing internalization | response, % (no concentration beside the values) | P07550 | Am2.2-beta2AR cells, FAP receptor internalization, flow cytometry | 0.43% of 340,000 active | AID 504454;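 active means response above a set limit, near 3 SD of response in nonfluorescent compounds, cut at about 42% in these data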
Target sequence (P07550 whole entry, looked up): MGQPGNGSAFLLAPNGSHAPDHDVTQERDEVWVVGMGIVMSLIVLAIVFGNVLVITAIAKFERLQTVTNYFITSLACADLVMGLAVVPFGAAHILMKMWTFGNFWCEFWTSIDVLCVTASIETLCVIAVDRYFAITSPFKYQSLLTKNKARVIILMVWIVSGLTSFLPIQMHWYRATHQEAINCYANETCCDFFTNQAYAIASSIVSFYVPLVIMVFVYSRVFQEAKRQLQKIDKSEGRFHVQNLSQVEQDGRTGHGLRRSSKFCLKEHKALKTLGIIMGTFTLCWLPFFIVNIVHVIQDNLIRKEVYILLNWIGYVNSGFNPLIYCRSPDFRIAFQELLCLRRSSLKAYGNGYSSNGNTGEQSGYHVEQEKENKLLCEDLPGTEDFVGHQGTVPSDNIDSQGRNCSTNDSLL
Granule exo inh: blocks lytic granule exocytosis; TALL-104 LAMP-1 surface exposure, flow cytometry; cells stimulated with thapsigargin and PMA; inhibition, % at 10 µM; 0.66% of 360,000 active;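 active means inhibition above about 55%, limit read from the data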
ABHD5-PLIN5 conf: confirmation of human ABHD5-PLIN5 interaction inhibitors. shares compounds with ABHD5 PLIN5 PPI. biochemical ABHD5-PLIN5 interaction, luminescence. inhibition, % at 4 µM. 67% of 2,200 active; in the data active means inhibition above about 23%
HNF4 split-luc: active in HNF4 split-luciferase counter-screen for ABHD5-PLIN5 inhibitors. shares compounds with ABHD5 PLIN5 PPI. HNF4 dimerization, luminescence, biochemical. inhibition, % at 4 µM. 77% of 2,200 active. AID 651674;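 active means mean inhibition across replicate wells exceeding the computed hit threshold, cut at about 13% in these data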;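 further: light from luciferase halves that rejoin when HNF4 fusion proteins dimerize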
MOR ag counter: activates human mu opioid receptor in HTR2A counterscreen. shares compounds with HTR2A ag. U2OS OPRM1 beta-arrestin PathHunter, luminescence; DMSO 0%, DAMGO 9.3 µM 100%. activation, % at 9.3 µM. 5.3% of 2,300 active. AID 624380;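 active means mean activation above the mean of DMSO-only wells plus 3 SD, cut at about 0.5% in these data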
HTR2A ag conf: confirmation of mouse HTR2A serotonin receptor agonists; shares compounds with HTR2A ag; CHO-K1 PathHunter beta-arrestin recruitment, luminescence; DMSO 0%, 30 µM serotonin 100%; activation, % at 7.6 µM; 19% of 2,300 active;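 active means mean activation across triplicates above the hit threshold derived in the original primary screen, cut at about 15% in these data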
Granule exo CP1: blocks lytic granule exocytosis; shares compounds with Granule exo inh; TALL-104 cells, LAMP-1 externalization, flow cytometry; stimulated with PMA plus thapsigargin; inhibition, % at 10 µM; 11% of 1,500 active; AID 651954; in the data active means inhibition above about 60%
Numbers stand for hits; n = inactive; x = no result given. Most compounds without a hit are left out; they make up all but 2.3% or so of the library.

SMILES | NTR1 ag | HTR2A ag | ABHD5 PLIN5 PPI | Beta2AR agonist | Granule exo inh | MOR ag counter | HTR2A ag conf | others
C[C@]1(O)CCC2C3CC[C@H]4C[C@@H](OC(=O)[C@@H](N)CCCCN)CC[C@]4(C)C3CC[C@@]21C (stereo not given in full) | x | n | n | x | n | x | x
Clc1ccccc1CNCCc1c[nH]c2ccccc12 | x | 22.8 | n | x | n | 1.1 | 50.9
Cc1cc(OCC(=O)OC(C)(C)C)c2c3c(c(=O)oc2c1)CCC3 | n | n | n | n | n | x | x
O=C(O)c1nn(Cc2ccc(Cl)cc2)c2ccccc12 | x | 15 | n | x | n | n | n
COc1cc(C[C@@H](C)N)c(OC)cc1I | n | 61 | n | n | n | n | 26
Cc1ccccc1CN1CCN(C(=O)Cc2ccccc2)CC1 | n | 17 | n | n | n | n | n
COc1ccc(NC2=NCCCS2)cc1OC | n | n | n | n | n | x | x
COc1cc(OC)c(OC)cc1CNCCc1ccc(F)cc1 | n | n | n | n | n | x | x
CCc1ccc(CNCCc2c[nH]c3ccccc23)cc1 | n | 16.1 | n | n | n | n | n
COc1ccc(OCC(=O)N2CCN(Cc3c[nH]c4ccccc34)CC2)cc1 | x | 26 | n | n | n | n | 16
O=[N+]([O-])c1ccccc1CNCCc1c[nH]c2ccccc12 | n | n | n | n | n | x | x
N#Cc1c(/N=C/C2C(=O)NC(=S)NC2=O)sc2c1CCCC2 | n | 15 | n | n | n | n | 36
c1ccc(CNCCc2c[nH]c3ccccc23)cc1 | n | 40.5 | n | n | n | n | 20.2
NCCNc1ccc([N+](=O)[O-])c2cccnc12 | n | 22 | n | n | n | n | n
O=C(c1cc(Cl)cc(Cl)c1)N1Cc2ccccc2-n2nncc2C1 | x | n | n | x | n | x | x
COc1ccccc1CNCCc1ccc(F)cc1 | n | 32 | n | n | n | n | n
CCN1C(=O)CC(=O)N(CC)C1=S | x | n | n | x | n | x | x
COc1ccc(C=C2C(=O)NC(=S)NC2=O)cc1 | x | n | n | n | n | x | x
CC12CN3CC(c4ccccc4)(CN(C1)C31CCCCC1)C2=O | n | 16 | n | n | n | n | n
Cc1cccc(C2=NCC(=O)N(CC(=O)NCc3ccco3)c3sc4c(c32)CCCC4)c1 | n | n | n | n | n | x | x
CCOC(=O)[C@]12Cc3cc(OC)ccc3[C@H]1N(C1CCCCC1)C(=O)c1ccccc12 | x | n | 40 | x | 67 | x | x | ABHD5-PLIN5 conf=n;HNF4 split-luc=32;Granule exo CP1=n
CNCC(=O)c1ccc(O)c(O)c1 | x | 31 | n | x | n | n | 90
Clc1cccc(N2Cc3cc(-c4ccccc4)ccc3-n3nncc3C2)c1 | x | n | 72 | x | 99 | x | x | ABHD5-PLIN5 conf=47;HNF4 split-luc=27;Granule exo CP1=n
CCOC(=O)[C@]12Cc3cc(Cl)ccc3[C@H]1N(C1CCCCC1)C(=O)c1ccccc12 | x | n | 51 | x | 83 | x | x | ABHD5-PLIN5 conf=40;HNF4 split-luc=39;Granule exo CP1=n
NC(Cc1ccc(O)cc1)C(=O)NN=Cc1ccc(N(CCCl)CCCl)cc1 (stereo not given) | x | n | n | n | n | x | x
SMILES | NTR1 ag | HTR2A ag | ABHD5 PLIN5 PPI | Beta2AR agonist | Granule exo inh | MOR ag counter | HTR2A ag conf | others
Cc1cccc(CCNCc2cc3cc(C)cc(C)c3[nH]c2=O)c1 | n | n | n | n | n | x | x
Cc1cccc(CCNCc2cc3cccc(C)c3[nH]c2=O)c1 | n | 21 | n | n | n | n | n
O=P(CN1CCN(c2ccccc2)CC1)(N1CCCCC1)N1CCCCC1 | n | 14 | n | n | n | n | 20
CCCCCN1C(=O)c2cc(OC)ccc2[C@@]2(C(=O)OCC)Cc3cc(Cl)ccc3[C@@H]12 | x | n | 39 | x | 63 | x | x | ABHD5-PLIN5 conf=27;HNF4 split-luc=30;Granule exo CP1=n
NCCc1c[nH]c2ccc(C(N)=O)cc12 | n | 27.7 | n | n | n | n | 14.8
COc1ccccc1CN1CCN(C(=O)COc2ccc3ccccc3c2)CC1 | n | n | n | n | n | x | x
CCOc1ccccc1CNCCc1ccc2c(c1)OCO2 | n | 52.7 | n | n | n | n | 25.1
COc1ccc(CNC(=O)/C=C/c2ccc3[nH]cc(CCN(C)C)c3c2)cc1 | n | n | n | n | n | x | x
COc1ccc(CCNCc2ccccc2F)cc1OC | n | 17 | n | n | n | n | n
CN1CCc2c(C#N)c(Cl)nc(Cl)c2C1 | n | n | n | n | n | x | x
COc1cc2c(cc1O)C[C@H]1c3c(cc(O)c(OC)c3-2)CCN1C | n | n | n | n | n | x | x
CCOC(=O)[C@]12Cc3cc(OC)ccc3[C@H]1N(C)C(=O)c1ccccc12 | x | n | n | x | n | x | x
COc1ccc(CNCCc2cccc(F)c2)c2ccccc12 | n | x | x | x | x | x | x
CCN(CC)C(=O)COc1cc(C)cc2oc(=O)c3c(c12)CCCC3 | n | 14.4 | n | n | n | n | n
C=CCN1CCC2(C)c3cc(O)ccc3CC1C2C (stereo not given) | n | n | n | n | n | x | x
O=C(COc1ccccc1)N1CCN(Cc2c[nH]c3ccccc23)CC1 | n | 16 | n | n | n | n | n
Oc1cc2c(cc1CN1CCN(c3ccccc3)CC1)CCC2 | n | n | n | n | n | x | x
COc1cccc(CN2CCN(C(=O)Cc3ccccc3OC)CC2)c1 | n | 19 | n | n | n | n | n
O=C(Cc1ccccc1)N1CCN(Cc2c[nH]c3ccccc23)CC1 | n | 22 | n | n | n | n | n
CNCCc1c[nH]c2ccccc12 | n | 32 | n | x | n | n | 16
COc1cc(CNCCc2c[nH]c3ccccc23)cc(OC)c1 | n | n | n | n | n | x | x
COc1ccc(N=Cc2c(O)n(Cc3ccccc3)c(=S)[nH]c2=O)c(OC)c1 | n | n | n | n | n | x | x
COC(=O)C1=C(c2ccccc2OCc2ccccc2)C[C@@H]2CC[C@H]1N2C(=O)NCc1cccc(C(F)(F)F)c1 | n | n | n | n | n | x | x
CC1OC(OC2C=C3CCC4C(CCC5(C)C(c6ccc(=O)oc6)CCC45O)C3(C)CC2)C(O)C(OC2OC(CO)C(O)C(O)C2O)C1O (stereo not given) | x | 15.5 | n | n | n | 6.9 | n
CC1CN(O)C2CCc3c(no[n+]3[O-])C12O (stereo not given) | n | n | n | n | n | x | x
CCCCc1ncc(CN2CCCC(C(=O)c3ccc(SC)cc3)C2)[nH]1 (stereo not given) | n | n | n | n | n | x | x
c1ccc2c(CCNCc3ccc4c(c3)OCO4)c[nH]c2c1 | n | 29.7 | n | n | n | n | 38.1
CC1CN1P(=S)(c1ccccc1)N1CC1C (stereo not given) | x | n | n | n | n | x | x

Compound activity (PubChem)
